Laboratory results from the supplement of paper PMC7801607.

test system: Plasmodium berghei ANKA liver stage in HepG2-A16-CD81; test: % inhibition of liver stage parasite viability (luciferase); higher = more inhibition; details: 5 µM; 48 h
Method: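 Single-concentration screen of the MMV Pandemic Response Box. P. falciparum NF54 asexual blood stages: pLDH assay, 72 h at 37 °C, 2 and 20 µM, n=2. Stage IV/V gametocytes (NF54): luciferase reporter (NF54-Pfs16-GFP-Luc, 48 h), ATP bioluminescence (24 h) and PrestoBlue (48 h) at 1 and 5 µM, n=1. P. berghei liver stage (luciferase in HepG2-A16-CD81, 48 h post infection) at 5 µM, n=4. All normalised to DMSO and kill controls as % inhibition.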

**Q.** With `COc1ccc2c(c1OC)C(=O)OC2C1c2c(cc3c(c2OC)OCO3)CCN1C` (stereo not given) as the molecule, how does the “% inhibition of liver stage parasite viability” value (shortened to “% inhibition”) read?
**A.** Its value is 19%.

**Q.** Which “% inhibition” value does the source give for `O=C(Nc1cccc(C2=NCCN2)c1)c1ccc(-c2ccc(C(=O)Nc3cccc(C4=NCCN4)c3)cc2)cc1` here?
**A.** Its value is 15.4%.

**Q.** `CC#C[C@]1(O)CC[C@H]2[C@@H]3CCC4=CC(=O)CCC4=C3[C@@H](c3ccc(N(C)C)cc3)C[C@@]21C` was tested. Which “% inhibition” value did it give?
**A.** The value was 15.2%.

**Q.** For `COc1cc(Cc2cc(N)nc(N)n2)cc(OC)c1OC`, which “% inhibition” value is on record?
**A.** Its value is 81.6%.

**Q.** For `Nc1nnc(-c2ccc(Cl)cc2)s1`, which “% inhibition” value is on record?
**A.** The value was 26.2%.

**Q.** How did the “% inhibition” value turn out when `CSc1ccc2c(c1)C(N1CCN(C)CC1)Cc1ccccc1S2` (stereo not given) was run?
**A.** Its value is 23%.

**Q.** With `OC1O[C@H](CSc2ccc(F)cc2)[C@@H](O)[C@H]1O` (stereo not given in full) as the molecule, how does the “% inhibition” value read?
**A.** The value was 31.6%.

**Q.** How did the “% inhibition” value turn out when `CCc1cc(O)c(Oc2ccc(C(N)=O)cc2F)cc1F` was run?
**A.** The value was 8.75%.

**Q.** `CCOC(=O)N1CCN(c2ccc(Cl)cc2)CC1` was tested. Which “% inhibition” value did it give?
**A.** The value was 29.3%.

**Q.** Which “% inhibition” value does the source give for `CC(N)C(=O)NC(CCCCN)C(=O)NC(CCCNC(=N)N)C(=O)NC(Cc1c[nH]cn1)C(=O)NC(Cc1c[nH]cn1)C(=O)NCC(=O)NC(Cc1ccc(O)cc1)C(=O)NC(CCCCN)C(=O)NC(CCCNC(=N)N)C(=O)NC(CCCCN)C(=O)NC(Cc1ccccc1)C(=O)NC(Cc1c[nH]cn1)C(N)=O` (stereo not given) here?
**A.** Its value is 26.4%.

**Q.** For `O=c1cc(Nc2ccc3ccccc3c2)[nH]c(=O)[nH]1`, which “% inhibition” value is on record?
**A.** Its value is 39.9%.

**Q.** With `CCC(C)NCC(O)Cn1c2ccc(Cl)cc2c2cc(Cl)ccc21` (stereo not given) as the molecule, how does the “% inhibition” value read?
**A.** Its value is -2.71%.

**Q.** `COc1ccc(SCC(=O)N2c3ccccc3Sc3ccccc32)cc1` was tested. Which “% inhibition” value did it give?
**A.** Its value is 31.1%.

**Q.** `CCn1cc(C(=O)O)c(=O)c2cc(F)c(N3CCNC(C)C3)c(F)c21` (stereo not given) was tested. Which “% inhibition” value did it give?
**A.** The value was 22.1%.

**Q.** For `CC[C@@H](CO)NCCN[C@@H](CC)CO`, which “% inhibition” value is on record?
**A.** Its value is 32.9%.

**Q.** With `COc1c(NC(=O)[C@H]2CC[C@@H](COc3ccc([N+](=O)[O-])cc3)CC2)c(F)cc2c(=O)c(C(=O)O)cn(C3CC3)c12` as the molecule, how does the “% inhibition” value read?
**A.** The value was 46.8%.

**Q.** For `Cc1cc(C)n(O)c(=O)c1`, which “% inhibition” value is on record?
**A.** Its value is 15.5%.

**Q.** How did the “% inhibition” value turn out when `CCCC(=O)OCCc1ccccc1` was run?
**A.** Its value is -8.54%.

**Q.** `CCc1nc2ccc(Cl)cn2c1C(=O)NCc1ccc(N2CCC(c3ccc(OC(F)(F)F)cc3)CC2)cc1` was tested. Which “% inhibition” value did it give?
**A.** Its value is 72.1%.

**Q.** Which “% inhibition” value does the source give for `Nc1nc(Nc2ccc3nc(-c4ccc(F)cc4)cc(N)c3c2)cc(-c2ccccc2)n1` here?
**A.** Its value is 13.6%.

**Q.** With `N=c1n(CCN2CCCCC2)c2ccccc2n1CC(O)COc1ccc(Cl)cc1Cl` (stereo not given) as the molecule, how does the “% inhibition” value read?
**A.** Its value is -0.075%.

**Q.** For `O=C(/C=C\n1cnc(-c2cc(C(F)(F)F)cc(C(F)(F)F)c2)n1)NNc1ccccn1`, which “% inhibition” value is on record?
**A.** Its value is 16.2%.

**Q.** How did the “% inhibition” value turn out when `O=C(N[C@H](Cc1cccc2ccccc12)C(=O)NCCc1c[nH]cn1)C1Cc2ccccc2C1` was run?
**A.** Its value is 21.8%.

**Q.** With `CC(C)=CCC/C(C)=C/CNCCNC1C2CC3CC(C2)CC1C3` (stereo not given) as the molecule, how does the “% inhibition” value read?
**A.** The value was 21.8%.

**Q.** For `C[C@H](NC(CC(=O)c1ccccc1C(F)(F)F)C(=O)O)c1ccccc1` (stereo not given in full), which “% inhibition” value is on record?
**A.** Its value is 36.5%.

**Q.** With `C(=C\c1nc2ccccc2[nH]1)/c1ccc2c(c1)OCO2` as the molecule, how does the “% inhibition” value read?
**A.** Its value is -23.6%.

**Q.** How did the “% inhibition” value turn out when `c1ccc(Cn2c(-c3ccccn3)nc3ccccc32)cc1` was run?
**A.** Its value is -11%.

**Q.** For `COc1cc(Cc2cnc(N)nc2N)cc(OC)c1OC`, which “% inhibition” value is on record?
**A.** The value was 66.4%.

**Q.** Which “% inhibition” value does the source give for `CCc1cc(CCC(=O)Nc2ccccc2O)c(=O)[nH]c1C` here?
**A.** Its value is 17.8%.

**Q.** For `CC(C)CCN1C(=O)C(C2=NS(=O)(=O)c3cc(NS(C)(=O)=O)ccc3N2)=C(O)[C@@H]2[C@H]3CC[C@H](C3)[C@@H]21`, which “% inhibition” value is on record?
**A.** Its value is 47.3%.

**Q.** `O=C(NCc1ccccc1Cl)c1cnc2ccccc2n1` was tested. Which “% inhibition” value did it give?
**A.** The value was 12.6%.

**Q.** For `Nc1nc(O)c(Br)c(-c2ccccc2)n1`, which “% inhibition” value is on record?
**A.** The value was 5.43%.

**Q.** How did the “% inhibition” value turn out when `O=C(NCc1ccc2c3c(cccc13)C(=O)N2)c1cccs1` was run?
**A.** Its value is 17.9%.

**Q.** How did the “% inhibition” value turn out when `O=S(=O)(NCB(O)O)c1ccc(-c2nnn[nH]2)cc1C(F)(F)F` was run?
**A.** Its value is 29.3%.

**Q.** How did the “% inhibition” value turn out when `Cc1c[nH]c(=O)nc1NCc1ccccc1` was run?
**A.** The value was 18.3%.

**Q.** `CC(C)(C)c1ccc(Oc2ccc(N)cc2)cc1` was tested. Which “% inhibition” value did it give?
**A.** Its value is 54.4%.

**Q.** Which “% inhibition” value does the source give for `Nc1nc(C(F)(F)F)cc2c1[nH]c(=O)n2Cc1ccccc1` here?
**A.** Its value is -12.1%.

**Q.** With `CC[C@H]1OC(=O)[C@H](C)[C@@H](O[C@H]2C[C@@](C)(OC)[C@@H](O)[C@H](C)O2)[C@H](C)[C@@H](O[C@@H]2O[C@H](C)C[C@H](N(C)C)[C@H]2O)[C@](C)(O)C[C@@H](C)C(=O)[C@H](C)[C@@H](O)[C@]1(C)O` as the molecule, how does the “% inhibition” value read?
**A.** The value was 34%.

**Q.** For `CCc1nc(N)nc(N)c1C#CCc1ccccc1`, which “% inhibition” value is on record?
**A.** Its value is 76.9%.

**Q.** For `CCCC1(C2CC2)c2cc(Cl)ccc2NC(=O)N1C` (stereo not given), which “% inhibition” value is on record?
**A.** Its value is -13.9%.
